Reference: PubChem BioAssay (Tox21)
Values joined by “and” are separate entries in the source; they are usually repeats but may differ in a detail not shown here. Equal values may be shown once. Results filed as inconclusive are left out. Active and inactive are the calls of the source. Unless noted, the call rests on the fitted dose curve; in most records, active means well fitted curve in the direction sought with a large enough effect in the repeat runs; inconclusive means weak or mixed curves; inactive means no such curve, though single readings can be large; an effect the other way counts as inactive or inconclusive.

Experiments:
[1] = qHTS assay for small molecules that induce genotoxicity in human embryonic kidney cells expressing luciferase-tagged ATAD5 (AID 651632); further: nearly all actives have a fitted effect of over 15% in size
Summary of the method: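 Luminescent reporter readout, HEK293T ATAD5-luc line: 16 hr drug exposure (37C, 5% CO2) followed by Amplite, 30 min RT.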

[2] = qHTS assay for small molecule agonists of the p53 signaling pathway - cell viability (AID 651633; calls by dose curve; further: nearly all actives have a fitted effect of over 30% in size; further: potency means the concentration at half of the fitted maximal effect)
Summary of the method: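 p53RE-bla cells, seeded at 4,000 per well and rested 5 h at 37 C/5% CO2, received compounds in DMSO for 16 h at 37 C. CellTiter-Glo was then added, and luminescence was read after 30 min at room temperature to gauge cytotoxicity.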

[3] = qHTS assay for small molecules that induce genotoxicity in human embryonic kidney cells expressing luciferase-tagged ATAD5 - cell viability (AID 651634; calls by dose curve; further: nearly all actives have a fitted effect of over 25% in size; further: potency means the concentration at half of the fitted maximal effect)
Summary of the method: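 Viability read: CellTiter-Fluor fluorescence, 30 min at 37C. Cells: HEK293T, luciferase-tagged ATAD5. Exposure: 15.5 hr, 37C, 5% CO2, compound or DMSO vehicle.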

[4] = qHTS assay for small molecule disruptors of the mitochondrial membrane potential - cell viability (AID 720634; calls by dose curve; further: nearly all actives have a fitted effect of over 20% in size; further: potency means the concentration at half of the fitted maximal effect)
Summary of the method: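 HepG2, 1 hr compound, 37 C. ATP luminescence via CellTiter-Glo, 30 min RT, same well as m-MPI.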

[5] = qHTS assay for small molecule disruptors of the mitochondrial membrane potential (AID 720635); further: potency means the concentration at half of the fitted maximal effect
Summary of the method: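 HepG2 cells (2,000/well) attached overnight at 37C, then took compound for 1 hr at 37C, 5% CO2. Mito-MPS dye was added for 30 min; fluorescence was read at 490/535 nm (monomers) and 540/590 nm (aggregates).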

[6] = qHTS assay to test for compound auto fluorescence at 590 nm (red) in HepG2 cells (AID 720674)
Summary of the method: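 Compound auto-fluorescence is scored relative to Rose Bengal sodium, measured at 540/590 nm in live HepG2 cultures after 1 hr compound contact (37 C, 5% CO2).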

[7] = qHTS assay to test for compound auto fluorescence at 535 nm (green) in HepG2 cells (AID 720675)
[8] = qHTS assay to test for compound auto fluorescence at 460 nm (blue) in HEK293 cells (AID 720678)
Summary of the method: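 Cells were seeded and left to adhere for 4-5 hr at 37C. Compounds were then pin-transferred. After an overnight incubation at 37C under 5% CO2, intrinsic fluorescence at 405/460 nm was measured and referenced to triamterene.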

[9] = qHTS assay to test for compound auto fluorescence at 590 nm (red) in HEK293 cells (AID 720679)
Summary of the method: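 Each well held 2,000 HEK293 cells in medium containing 10% dialyzed FBS. Following 4-5 hr attachment at 37C, 23 nL test compound or DMSO was added; plates sat overnight, and red fluorescence (540/590nm) was recorded.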

[10] = qHTS assay to test for compound auto fluorescence at 535 nm (green) in HEK293 cells (AID 720680)
[11] = qHTS assay to test for compound auto fluorescence at 460 nm (blue) in HEK293 cell free culture (AID 720681)
Summary of the method: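 Test compounds were pinned into cell-free culture medium (DMEM with 10% FBS) and fluorescence was read directly at Ex/Em 405/460 nm. Signals were expressed as fluorescence equivalents of triamterene, with DMSO vehicle as control.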

[12] = qHTS assay to test for compound auto fluorescence at 535 nm (green) in HEK293 cell free culture (AID 720682)
Summary of the method: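 DMEM + 10% FBS, cell-free; cpd or DMSO pinned in; Ex485/Em535 read; output as fluorescein-equivalent signal.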

[13] = qHTS assay to test for compound auto fluorescence at 590 nm (red) in HEK293 cell free culture (AID 720683)
Summary of the method: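 Tox21 10K library compounds were pinned into cell-free DMEM with 10% FBS and fluorescence was read at excitation 540 nm. Activity is expressed as Rose Bengal sodium equivalency.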

[14] = qHTS assay to test for compound auto fluorescence at 590 nm (red) in HepG2 cell free culture (AID 720684)
Summary of the method: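 Measured in medium alone (MEM containing 10% FBS) following pintool addition of compound; emission at 590 nm with 540 nm excitation, referenced to Rose Bengal sodium.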

[15] = qHTS assay to test for compound auto fluorescence at 460 nm (blue) in HepG2 cell free culture (AID 720685)
Summary of the method: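 Compound (23 nL) or DMSO pinned into cell-free MEM with 10% FBS; blue fluorescence read at 405/460 nm excitation/emission, expressed as auto-fluorescence equivalency to triamterene.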

[16] = qHTS assay to test for compound auto fluorescence at 535 nm (green) in HepG2 cell free culture (AID 720686)
[17] = qHTS assay to test for compound auto fluorescence at 460 nm (blue) in HepG2 cells (AID 720687)
Summary of the method: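 Cells (2,000/well in MEM with 10% FBS) attached overnight at 37 C, then were exposed to compound or DMSO for 1 hr at 37 C, 5% CO2. Fluorescence read at Ex/Em 405/460 nm, expressed as triamterene-equivalent signal.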

[18] = target: Glucocorticoid receptor (Homo sapiens) (UniProt P04150); experiment: qHTS assay to identify small molecule agonists of the glucocorticoid receptor (GR) signaling pathway (AID 720691; active means well fitted activation curve with a large enough effect in the signal ratio in the repeat runs, not every such curve was filed as active; the % refers to the signal ratio); conditions: GR-bla HeLa, beta-lactamase reporter ratio, 18 h; activation: at 62.4 µM (top of the series)
Chain of Glucocorticoid receptor (Homo sapiens) (P04150 whole entry, looked up): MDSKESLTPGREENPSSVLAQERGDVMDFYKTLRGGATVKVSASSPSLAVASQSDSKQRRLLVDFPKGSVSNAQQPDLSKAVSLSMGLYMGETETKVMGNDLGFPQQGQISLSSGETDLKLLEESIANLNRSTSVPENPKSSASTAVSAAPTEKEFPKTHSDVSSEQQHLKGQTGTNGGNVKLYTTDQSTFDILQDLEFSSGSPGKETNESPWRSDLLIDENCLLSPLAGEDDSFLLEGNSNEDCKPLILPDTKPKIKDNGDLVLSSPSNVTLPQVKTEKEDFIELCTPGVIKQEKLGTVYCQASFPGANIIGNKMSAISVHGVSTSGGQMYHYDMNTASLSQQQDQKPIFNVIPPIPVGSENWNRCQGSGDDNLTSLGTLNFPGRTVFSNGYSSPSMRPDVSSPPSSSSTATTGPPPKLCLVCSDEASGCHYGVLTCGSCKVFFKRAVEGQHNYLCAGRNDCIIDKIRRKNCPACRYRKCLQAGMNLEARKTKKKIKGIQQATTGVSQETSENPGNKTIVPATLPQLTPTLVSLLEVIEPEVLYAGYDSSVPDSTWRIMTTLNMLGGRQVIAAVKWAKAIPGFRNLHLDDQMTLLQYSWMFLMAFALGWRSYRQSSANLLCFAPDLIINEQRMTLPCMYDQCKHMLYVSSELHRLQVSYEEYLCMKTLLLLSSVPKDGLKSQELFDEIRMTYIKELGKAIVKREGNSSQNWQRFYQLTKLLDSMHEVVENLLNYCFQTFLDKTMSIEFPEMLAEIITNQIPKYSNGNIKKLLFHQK
Summary of the method: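 qHTS in GR-bla HeLa cells: 4 h settling at 37 C/5% CO2, 18 h compound incubation at 37 C, 2 h LiveBLAzer B/G FRET substrate at room temperature, fluorescence intensity measured.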

[19] = target: Glucocorticoid receptor (Homo sapiens) (UniProt P04150); experiment: qHTS assay to identify small molecule antagonists of the glucocorticoid receptor (GR) signaling pathway (AID 720692; active means well fitted inhibition curve with a large enough effect in the signal ratio in the repeat runs, not every such curve was filed as active; the % refers to the signal ratio)
Summary of the method: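 Inhibition of glucocorticoid signalling is measured in HeLa cells with a GRE-controlled beta-lactamase reporter; cells are co-treated with compound and 5 nM dexamethasone (final) for 18 h before FRET substrate readout.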

Measured: Potency

COC(=O)C(C)N(C(=O)c1ccco1)c1c(C)cccc1C (stereo unspecified)
inactive: [1] | [2] | [3] | [4] | [5] | [6] | [7] | [8] | [9] | [10] | [11] | [12] | [13] | [14] | [15] | [16] | [17] | [18] | [19]

CC(=O)[O][Sn]([c]1ccccc1)([c]1ccccc1)[c]1ccccc1
active: [2] 3.44 µM | [3] 0.122 µM | [4] 15.4 µM | [5] 0.077 µM
inactive: [1] | [6] | [7] | [8] | [9] | [10] | [11] | [12] | [13] | [14] | [15] | [16] | [17]

O=c1[nH]c(Cl)c(Cl)cc1Cl
inactive: [1] | [2] | [3] | [4] | [6] | [7] | [8] | [9] | [10] | [11] | [12] | [13] | [14] | [15] | [16] | [17]
active: [5] 54.5 µM

CCC(OC(C)=O)C(CC(C)NC)(c1ccccc1)c1ccccc1 (stereo unspecified)
inactive: [1] | [3] | [4] | [6] | [7] | [8] | [9] | [10] | [11] | [12] | [13] | [14] | [15] | [16] | [17]
active: [2] 69.2 µM | [5] 49 µM

COc1ccc2[nH]cc(CCN(C(C)C)C(C)C)c2c1
inactive: [1] | [2] | [3] | [4] | [5] | [6] | [7] | [8] | [9] | [10] | [11] | [12] | [13] | [14] | [15] | [16] | [17] | [18]

Cc1ccc(C)c2ccccc12
inactive: [1] | [2] | [3] | [4] | [5] | [6] | [7] | [8] | [9] | [10] | [11] | [12] | [13] | [14] | [15] | [16] | [17]

O=[N+]([O-])c1cc(C(F)(F)F)c(Cl)c([N+](=O)[O-])c1Nc1ncc(C(F)(F)F)cc1Cl
inactive: [1] | [6] | [7] | [8] | [9] | [10] | [11] | [12] | [13] | [14] | [15] | [16] | [17]
active: [2] 27.3 µM | [3] 30.6 µM | [4] 0.172 µM | [5] 0.243 µM

CCN(CC)CCc1c[nH]c2ccccc12
inactive: [1] | [2] | [3] | [4] | [5] | [6] | [7] | [8] | [9] | [10] | [11] | [12] | [13] | [14] | [15] | [16] | [17] | [18] | [19]

ClC1=C(Cl)[C@]2(Cl)[C@H]3[C@H]([C@@H]4C=C[C@H]3C4)[C@@]1(Cl)C2(Cl)Cl
active: [2] 30.6 µM and 61.1 µM | [5] 30.6 µM and 17.2 µM
inactive: [1] | [3] | [4] | [6] | [7] | [8] | [9] | [10] | [11] | [12] | [13] | [14] | [15] | [16] | [17]

CC(Cc1ccc(OCC(=O)O)cc1)NCC(O)c1csc(C(F)(F)F)n1 (stereo unspecified)
inactive: [1] | [2] | [3] | [4] | [5] | [6] | [7] | [8] | [9] | [10] | [11] | [12] | [13] | [14] | [15] | [16] | [17] | [18]

COP(=S)(NC(C)C)Oc1ccc(C)cc1[N+](=O)[O-] (stereo unspecified)
active: [5] 24.3 µM
inactive: [1] | [2] | [3] | [4] | [6] | [7] | [8] | [9] | [10] | [11] | [12] | [13] | [14] | [15] | [16] | [17] | [18]

C=CCOC(=O)c1ccccc1N
inactive: [1] | [2] | [3] | [4] | [5] | [6] | [7] | [8] | [9] | [10] | [11] | [12] | [13] | [14] | [15] | [16] | [17] | [18]

ClSC(Cl)(Cl)Cl
inactive: [1] | [2] | [3] | [4] | [5] | [6] | [7] | [8] | [9] | [10] | [11] | [12] | [13] | [14] | [15] | [16] | [17]

Cc1cnc2c(C(=O)O)c(Cl)ccc2c1
inactive: [1] | [2] | [3] | [4] | [6] | [7] | [8] | [9] | [10] | [11] | [12] | [13] | [14] | [15] | [16] | [17] | [18]
